Data on ten molecules can be found in PubChem BioAssay (NCI).

Test in all cases: NCI-60 one-dose screen, 48 h (100 = growth as untreated, 0 = no growth, -100 = all killed)
Common to all, as to conditions: 10 µM unless noted

The test system of assay [1] is SR leukemia.
Assay [2] relates to RPMI-8226 leukemia.
Assay [3] relates to OVCAR-8 ovarian.
The test system of assay [4] is OVCAR-5 ovarian.
The test system of assay [5] is OVCAR-4 ovarian.
In assay [6] the test system is SK-OV-3 ovarian.
Assay [7] concerns IGROV1 ovarian.
For assay [8], the system named is OVCAR-3 ovarian.
Assay [9] concerns HS 578T breast.
Assay [10] relates to T-47D breast.
Assay [11] has as its system BT-549 breast.
Assay [12] relates to MDA-MB-435 melanoma.
For assay [13], the system named is SW-620 colon.
Assay [14] deals with MCF7 breast.
Assay [15] concerns HCT-116 colon.
Assay [16] deals with HCC-2998 colon.
The test system of assay [17] is KM12 colon.
For assay [18], the system named is NCI/ADR-RES ovarian.

The structures appear in SMILES notation. Compounds without any hit were thinned out: in the full panel of roughly 83,000, 20% have a hit.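 A percent growth of 40 corresponds to 60% growth inhibition; 0 means no net growth; -100 means all cells died. Active threshold: below 10.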 Unmarked numbers belong to inactive results. Active and inactive are the calls of the source.

Turning to `COCCn1cc(-c2nc(-c3cn(CCOC)c4ncccc34)cs2)c2cc(F)ccc21`, the growth in assay [1] was 35.3%; in assay [2] it was 61.3%; in [3] it was 62.4%; in assay [4], 38.8%; in assay [5] it was 25.4%; in assay [6], 76.8%. Also, the growth is 30.1% in [7]; 17.6% in assay [8]; 70.8% in assay [9]; -11.9% (active) in assay [10]; 51.7% in assay [11]; 59.1% in [12]. Besides, the growth in assay [13] is 90.7%; in [14] it was 7.84% (active); in assay [15], 61.8%; in [16], 42.1%; in assay [17], 10.6%.
Take `COc1ccc(C2C3=C(COC3=O)N(CCO)c3cc4c(cc32)OCO4)cc1OC` (centres undefined): the growth in assay [1] was 24.3%; in assay [2], 88.8%; in assay [3] it was 102%; in assay [4] it was 94.7%; in assay [5], 88.1%; in assay [7], 60.9%. For the same molecule, the growth is 43% in assay [8]; 92.4% in assay [9]; 94.7% in assay [18]; 87.5% in assay [10]; 80.5% in assay [11]; 5.99% (active) in [12]. Moreover, the growth was 61.6% in assay [13]; 64.3% in [14]; 68.6% in assay [15]; 74.5% in assay [16]; 62.4% in [17].
In the case of `Fc1ccc(/C=C/[C@@H]2C[C@@H](F)CCO2)cc1`, the growth in [1] was 61.1%; in assay [2], 67.6%; in [3], 98.4%; in [4] it was 89.7%; in assay [5], 119%; in assay [7], 103%. The growth in [8] is 113%; in assay [9], 84.8%; in [18] it was 103%; in assay [10] it was 101%; in assay [11] it was 100%; in assay [12], 97.9%. The growth in [13] is 90.2%; in [14], 91.3%; in assay [15], 82.2%; in assay [16], 60.6%; in assay [17], 105%.
`CC(C)C1C2=C(NCCN1C(=O)c1ccncc1)C(C)(C)N(Cc1ccccc1)C2=O` (centres undefined): the growth was 89.4% in [1]; 112% in assay [2]; 108% in assay [3]; 107% in assay [4]; 111% in assay [5]; 98.9% in assay [6]. Moreover, the growth in [7] was 101%; in [8], 102%; in assay [9], 109%; in [10], 103%; in [11], 104%; in assay [12], 104%. Moreover, the growth in assay [13] is 105%; in assay [14], 95.5%; in assay [15], 92.8%; in assay [16], 100%; in [17], 97.6%.
Regarding `CCOC(=O)C/C(=N\Nc1cc(=O)[nH]c2ccc(OC)cc12)C(=O)OCC`, the growth in assay [1] is 67%; in [2] it was 68.5%; in assay [3] it was 103%; in [4] it was 96.6%; in assay [5], 101%; in assay [6], 121%. The growth in assay [7] was 92.4%; in assay [8] it was 109%; in assay [9], 91.8%; in assay [10], 101%; in [11], 110%; in assay [12], 99%. For the same molecule, the growth in assay [13] is 90.3%; in assay [14], 87.9%; in assay [15] it was 101%; in assay [16], 101%; in assay [17], 99.2%.
In the case of `Cc1cccc(NC(=O)N/C(N)=N/c2nc3ccccc3s2)c1`, the growth in assay [1] is 27.1%; in assay [2], 26.4%; in assay [3] it was 35.5%; in assay [4], 56.4%; in [5], 56.9%; in assay [7] it was 36.9%. Further, the growth in [8] is 8.85% (active); in [9] it was 23.8%; in [18], 15%; in [10], 35.5%; in assay [11], 57.2%; in [12], 2.83% (active). Further, the growth in assay [13] is 34.3%; in assay [14], 21.9%; in assay [15], 23.8%; in assay [16] it was 56.4%; in assay [17], 25.1%.
In the case of `O=C(Cn1nc(-c2cccc3ccccc23)ccc1=O)NCc1cccc(Cl)c1`, the growth in assay [1] was 22.2% [50 µM]; in assay [2] it was 23.7% [50 µM]; in assay [3], 39.5% [50 µM]; in assay [4] it was 67.8% [50 µM]; in [5], 41.4% [50 µM]; in [7], 47.2% [50 µM]. For the same molecule, the growth in [8] was 38.6% [50 µM]; in [9], 61.6% [50 µM]; in assay [18], 27.1% [50 µM]; in [10], 9.17% [50 µM] (active); in assay [11], 44.3% [50 µM]; in [12], 45.5% [50 µM]. Besides, the growth in assay [13] was 55% [50 µM]; in assay [14], 20.1% [50 µM]; in [15], 33.5% [50 µM]; in assay [16], 54.6% [50 µM]; in [17], 41.7% [50 µM].
Take `CCCCCc1ccc(S(=O)(=O)Nc2ccc3nc(N)oc3c2)cc1`: the growth was 31.1% in [1]; 38.4% in assay [2]; 53.8% in [3]; 99.5% in assay [4]; 27.3% in [5]; 81.8% in assay [6]. Further, the growth was 68.4% in assay [7]; 64.5% in assay [8]; 73.9% in [9]; 36.1% in assay [10]; 61.9% in assay [11]; 50.3% in assay [12]. Further, the growth is 76.8% in [13]; 31.8% in [14]; 43% in [15]; 98.5% in assay [16]; 64.1% in assay [17].
Take `COc1ccc(C(=O)Nc2ncc(Cc3ccc(Cl)cc3)s2)cc1`: the growth in [1] is 5.82% (active); in [2] it was 18.2%; in assay [3], 25.7%; in assay [4], 30.2%; in [5], 49.1%; in assay [6] it was 40%. In addition, the growth in [7] was 14.4%; in assay [8] it was -16.2% (active); in [9], 18.2%; in [10], 25.9%; in assay [11], 17.8%; in [13] it was 25.7%. Besides, the growth in assay [14] was 8.72% (active); in assay [15], 3.61% (active); in assay [16], 6.76% (active); in assay [17], 5.8% (active).
On to `COC1C(O)CC(OC2CC(OC3CC(O[C@@H]4C(=O)c5c(cc6cc(OC7CC(OC8CC(O)C(O)C(C)O8)C(O)C(C)O7)c(C)c(O)c6c5O)CC4[C@H](OC)[C@@H](O)C(C)=O)OC(C)C3O)OC(C)C2O)OC1C` (some centres undefined), for which the growth in assay [1] is 4.82% (active); in [2], 7.39% (active); in assay [3], 8.72% (active); in [4] it was 12%; in assay [5], 16.9%; in [6], 22.2%. The growth in assay [7] is 17.4%; in assay [8], 5.36% (active); in assay [9], 21.7%; in assay [10], 1.23% (active); in [11] it was -1.59% (active); in assay [12], 5.77% (active). The growth in assay [13] was 14.9%; in [14], 4.58% (active); in assay [15], 4.98% (active); in assay [16], -50% (active); in [17], 14.7%.
